Source: PubChem BioAssay (NCI)
Compounds without any hit were thinned out: in the full panel of roughly 79,000, 15% have a hit. Calls of active or inactive are those of the source. Rule as the data show it: active = growth inhibition above about 70%; inactive = the rest.

Key:
[1] = NCI Yeast Anticancer Drug Screen. Data for the rad52 strain (AID 147);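 also: 0% = growth of vehicle-treated control cultures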; details: S. cerevisiae rad52 mutant growth inhibition, hits give high values
Method in brief: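 Yeast strain carrying a DNA damage repair alteration was exposed to test compounds. Growth inhibition was measured relative to vehicle-treated controls.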

[2] = NCI Yeast Anticancer Drug Screen. Data for the wt1 strain (AID 149);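 also: 0% = growth of vehicle-treated wt1 cultures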; details: S. cerevisiae wt1 strain (SPY 50644) growth inhibition, hits give high values
Method in brief: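 Compounds are added to wt1 yeast cultures. Growth is then measured. Inhibition is expressed relative to vehicle-treated controls.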

[3] = NCI Yeast Anticancer Drug Screen. Data for the rad50EPP+ strain (AID 151);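 also: 0% = growth of vehicle-treated control cultures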; details: S. cerevisiae rad50 mutant strain, hits give high values
Method in brief: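 Yeast strain carrying rad50 alteration (rad50EPP+) exposed to compounds; growth inhibition measured relative to vehicle-treated controls.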

[4] = NCI Yeast Anticancer Drug Screen. Data for the mgt1 strain (AID 153); details: S. cerevisiae mgt1 mutant growth inhibition, hits give high values
Method in brief: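 Yeast mgt1 strain (DNA repair/cell-cycle alteration panel) exposed to compounds; growth inhibition measured relative to vehicle-treated controls.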

[5] = NCI Yeast Anticancer Drug Screen. Data for the rad50 strain (AID 155);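 also: 0% = growth of vehicle-only cultures of the same strain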; details: S. cerevisiae rad50 strain growth inhibition, hits give high values
Method in brief: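 Inhibition values express reduced yeast growth in compound-treated cultures relative to vehicle-treated controls.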

[6] = NCI Yeast Anticancer Drug Screen. Data for the mec2-1 strain (AID 157); details: S. cerevisiae mec2-1 strain, hits give high values
Method in brief: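 mec2-1 yeast strain, carrying an alteration in DNA damage repair or cell cycle control, was exposed to compounds; growth inhibition was measured relative to vehicle-treated controls.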

[7] = NCI Yeast Anticancer Drug Screen. Data for the rad14 strain (AID 159);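 also: 0% = growth of vehicle-treated control cultures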; details: S. cerevisiae rad14 strain growth inhibition, hits give high values
Method in brief: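 A mutant yeast strain defective in DNA damage repair is treated with compound; inhibition of its growth is scored against untreated, vehicle-exposed cultures.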

[8] = NCI Yeast Anticancer Drug Screen. Data for the sgs1 mgt1 strain (AID 161);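 also: 0% = growth of cultures given vehicle only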; details: S. cerevisiae sgs1 mgt1 strain, hits give high values
Method in brief: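 Yeast cells carrying a defined DNA-repair defect were exposed to test compounds. Growth inhibition was measured relative to vehicle-treated controls.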

[9] = NCI Yeast Anticancer Drug Screen. Data for the CLN2oe strain (AID 163);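 also: 0% = growth of vehicle-only control cultures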; details: S. cerevisiae CLN2oe strain, hits give high values
Method in brief: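 Yeast cells carrying a defined cell-cycle control alteration were exposed to test compounds. Growth inhibition was scored against vehicle-treated control cultures.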

[10] = NCI Yeast Anticancer Drug Screen. Data for the cln2 rad14 strain (AID 165);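 also: 0% = growth equal to vehicle treated cultures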; details: S. cerevisiae cln2 rad14 strain, hits give high values
Method in brief: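 Yeast carrying cln2 and rad14 alterations (cell cycle control and DNA damage repair) were exposed to compounds. Growth inhibition was measured against vehicle-treated controls.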

[11] = NCI Yeast Anticancer Drug Screen. Data for the bub3 strain (AID 167); details: S. cerevisiae bub3 mutant strain, hits give high values
Method in brief: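 Steps: expose the mutant yeast strain to compound; grow alongside vehicle-treated cultures; measure growth; express inhibition against the vehicle cultures.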

[12] = NCI Yeast Anticancer Drug Screen. Data for the wt2 strain (AID 169);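 also: 0% = growth of vehicle-treated yeast cultures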; details: S. cerevisiae wt2 strain growth inhibition, hits give high values
Method in brief: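 Yeast cells were exposed to test compounds, and growth inhibition was measured relative to vehicle-treated controls.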

[13] = NCI Yeast Anticancer Drug Screen. Data for the mlh1 strain (AID 171);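 also: 0% = growth of vehicle-treated control cultures of the same strain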; details: S. cerevisiae mlh1 strain growth inhibition, hits give high values
Method in brief: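 Yeast carrying a defined genetic alteration in DNA damage repair or cell cycle control were exposed to test compounds. Growth inhibition was measured relative to vehicle-treated controls.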

[14] = NCI Yeast Anticancer Drug Screen. Data for the sgs1 strain (AID 173);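 also: 0% = growth of vehicle-only control cultures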; details: S. cerevisiae sgs1 mutant, hits give high values
Method in brief: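 Yeast mutant strains carrying defined defects in DNA damage repair or cell cycle control were exposed to test compounds. Growth inhibition was scored against vehicle-treated controls.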

[15] = NCI Yeast Anticancer Drug Screen. Data for the mlh1 rad18 strain (AID 175); details: S. cerevisiae mlh1 rad18 strain growth inhibition, hits give high values
Method in brief: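 Growth inhibition of the yeast strain was measured after compound exposure and expressed relative to vehicle-treated controls. The strain carries defined defects in DNA damage repair.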

[16] = at 5.0 µM (retest, dose inferred, filed as 0.5)
[17] = at 50.0 µM (retest, dose inferred, filed as 5.0)

Measured: growth inhibition

O=C(/C(=C/c1ccc(O)cc1)c1ccccc1)c1ccccc1
inactive: [1]; at 1.2 µM -52% | [1]; at 3.7 µM -55% | [1]; at 11.0 µM -14% | [2]; at 1.2 µM -22% | [2]; at 3.7 µM -13% | [2]; at 11.0 µM 35% | [3]; at 1.2 µM -5% | [3]; at 3.7 µM -2% | [3]; at 11.0 µM 1% | [3]; at 33.0 µM 15% | [3]; at 100.0 µM 9% | [4]; at 1.2 µM -4% | [4]; at 3.7 µM -2% | [4]; at 11.0 µM 51% | [5]; at 1.2 µM -8% | [5]; at 3.7 µM -2% | [5]; [16] 27% | [5]; at 11.0 µM 53% | [6]; at 1.2 µM -27% | [6]; at 3.7 µM -20% | [6]; [16] -8% | [6]; at 11.0 µM 55% | [6]; at 50.0 µM 34.5% | [7]; at 1.2 µM -2% | [7]; at 3.7 µM 0% | [7]; at 11.0 µM 13% | [8]; [16] 39% | [9]; at 1.2 µM 8% | [9]; at 3.7 µM 10% | [9]; at 11.0 µM 61% | [10]; [16] 20% | [11]; at 1.2 µM 22% | [11]; at 3.7 µM 12% | [11]; [16] 2% | [12]; at 1.2 µM -38% | [12]; at 3.7 µM -31% | [12]; at 11.0 µM 33% | [13]; at 1.2 µM 6% | [13]; at 3.7 µM 24% | [13]; at 11.0 µM 68% | [14]; at 1.2 µM -18% | [14]; at 3.7 µM -13% | [14]; at 11.0 µM 16% | [15]; [16] 0%
active: [1]; at 33.0 µM 99% | [1]; at 100.0 µM 93% | [2]; at 33.0 µM 98% | [2]; at 100.0 µM 92% | [4]; at 33.0 µM 99% | [4]; at 100.0 µM 89% | [5]; at 33.0 µM 98% | [5]; [17] 98% | [5]; at 50.0 µM 87.5% | [5]; at 100.0 µM 93% | [6]; at 33.0 µM 98% | [6]; [17] 97% | [6]; at 100.0 µM 85% | [7]; at 33.0 µM 99% | [7]; at 100.0 µM 94% | [8]; [17] 97% | [8]; at 50.0 µM 93% | [9]; at 33.0 µM 99% | [9]; at 100.0 µM 93% | [10]; [17] 97% | [10]; at 50.0 µM 92.5% | [11]; at 11.0 µM 82% | [11]; at 33.0 µM 99% | [11]; [17] 98% | [11]; at 50.0 µM 91.3% | [11]; at 100.0 µM 90% | [12]; at 33.0 µM 98% | [12]; at 100.0 µM 93% | [13]; at 33.0 µM 98% | [13]; at 100.0 µM 88% | [14]; at 33.0 µM 98% | [14]; at 100.0 µM 93% | [15]; [17] 98% | [15]; at 50.0 µM 84%

S=C(NCc1ccccn1)N/N=C/c1ccccn1
active: [1]; at 1.2 µM 98% | [1]; at 3.7 µM 99% | [1]; at 11.0 µM 99% | [1]; at 33.0 µM 99% | [1]; at 100.0 µM 98% | [2]; at 1.2 µM 98% | [2]; at 3.7 µM 98% | [2]; at 11.0 µM 99% | [2]; at 33.0 µM 99% | [2]; at 100.0 µM 99% | [3]; at 11.0 µM 87% | [3]; at 33.0 µM 93% | [3]; at 100.0 µM 96% | [4]; at 1.2 µM 97% | [4]; at 3.7 µM 98% | [4]; at 11.0 µM 99% | [4]; at 33.0 µM 99% | [4]; at 100.0 µM 99% | [5]; at 1.2 µM 97% | [5]; at 3.7 µM 98% | [5]; at 11.0 µM 98% | [5]; at 33.0 µM 98% | [5]; [17] 99% | [5]; at 50.0 µM 75.5% | [5]; at 100.0 µM 98% | [6]; at 1.2 µM 97% | [6]; at 3.7 µM 98% | [6]; at 11.0 µM 99% | [6]; at 33.0 µM 99% | [6]; [17] 99% | [6]; at 50.0 µM 84.2% | [6]; at 100.0 µM 99% | [7]; at 1.2 µM 98% | [7]; at 3.7 µM 99% | [7]; at 11.0 µM 99% | [7]; at 33.0 µM 99% | [7]; at 100.0 µM 99% | [8]; [17] 99% | [8]; at 50.0 µM 90.1% | [9]; at 1.2 µM 97% | [9]; at 3.7 µM 99% | [9]; at 11.0 µM 99% | [9]; at 33.0 µM 99% | [9]; at 100.0 µM 99% | [10]; [17] 99% | [10]; at 50.0 µM 89.7% | [11]; at 1.2 µM 94% | [11]; at 3.7 µM 98% | [11]; at 11.0 µM 99% | [11]; at 33.0 µM 99% | [11]; [17] 99% | [11]; at 50.0 µM 90.1% | [11]; at 100.0 µM 98% | [12]; at 1.2 µM 97% | [12]; at 3.7 µM 98% | [12]; at 11.0 µM 98% | [12]; at 33.0 µM 99% | [12]; at 100.0 µM 99% | [13]; at 1.2 µM 96% | [13]; at 3.7 µM 98% | [13]; at 11.0 µM 98% | [13]; at 33.0 µM 97% | [13]; at 100.0 µM 98% | [14]; at 1.2 µM 99% | [14]; at 3.7 µM 98% | [14]; at 11.0 µM 98% | [14]; at 33.0 µM 99% | [14]; at 100.0 µM 99% | [15]; [17] 99% | [15]; at 50.0 µM 90.7%
inactive: [3]; at 1.2 µM 34% | [3]; at 3.7 µM 63% | [5]; [16] 40% | [6]; [16] 33% | [8]; [16] 69% | [10]; [16] -1% | [11]; [16] -10% | [15]; [16] 5%
